The values below come from PubChem BioAssay.

Values joined by “and” are separate entries in the source; they are usually repeats but may differ in a detail not shown here. Equal entries are not always repeated. Active and inactive are the calls of the source.

Assay [1] in a line: small molecules captured by biotinylated probe aFSTL3 – biochemical, small-molecule microarray, fluorescence 635/667, stem cell growth factor project, primary screen (AID 1064).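 Also: measures binding of the biotinylated anti-FSTL3 antibody to printed compounds.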 Conditions: higher = more signal.
Assay [2] is described as follows: binders from COS7 lysate, DM2A8 probe, primary screen, torsin A project, cell lysate, small-molecule microarray, fluorescence 635/667 (AID 1065). Conditions: higher = more signal, COS7 lysate expressing mutant human TOR1A.
Assay [3] is described as follows: small molecules captured by biotinylated probe aFGF2 – biochemical, small-molecule microarray, fluorescence 635/667, stem cell growth factor project, primary screen (AID 1067).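 Also: measures binding of biotinylated aFGF2 protein to printed compounds on slides; z-score merges feature fluorescence and signal-to-noise across triplicate slides.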 As to conditions: higher = more signal.
The nature of assay [4]: small molecules captured by biotinylated probe aFGF10 – biochemical, small-molecule microarray, fluorescence 635/667, stem cell growth factor project, primary screen (AID 1071).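 Also: score merges 667 nm spot intensity and signal to noise from triplicate slides.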 As to conditions: higher = more signal.
For assay [5], the target named is Neurogenic locus notch homolog protein 2 (Homo sapiens) (UniProt Q04721). The assay is described as follows: small molecules binding Notch2 protein – biochemical, small-molecule microarray, 635 nm fluorescence, stem cell growth factors, primary screen (AID 1073). Conditions: higher = more signal.
Assay [6] addresses Pro-neuregulin-1, membrane-bound isoform (Homo sapiens) (UniProt Q02297). The assay is described as follows: small molecules binding neuregulin-1 protein – biochemical, small-molecule microarray, fluorescence 635/667, psychiatric disease protein project, primary screen (AID 1075).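 Also: score combines 667 nm spot fluorescence with signal to noise.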 As to conditions: NRG1 binding, 635 nm fluorescence, higher = more signal.
Assay [7] concerns Neuregulin-1 EGF-like domain. The assay is described as follows: small molecules binding NRG1 EGF domain – biochemical, small-molecule microarray, 635 nm fluorescence, primary screen (AID 1081).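 Also: binding of the protein to compounds printed on small-molecule microarray slides.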 As to conditions: higher = more signal.
Assay [8] can be described thus: FRG1 expression reporter modulators in myotubes – cell-based, C2C12 myotubes, firefly/Renilla luciferase, luminescence, FRG1 inhibition for FSHD, primary screen (AID 1084). Conditions: FRG1 promoter luciferase, higher = more signal, called active from +8 up or from −8 down.
Assay [9] in a line: small molecules captured by biotinylated probe aFST – biochemical, small-molecule microarray, fluorescence 635/667, stem cell growth factor project, primary screen (AID 1086).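 Also: score merges 667 nm fluorescence with signal-to-noise of each printed compound spot.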 Conditions: higher = more signal.
The nature of assay [10]: binders of probe aHhip on microarray, primary screen, stem cell growth factor project, biochemical, small-molecule microarray, fluorescence 635/667 (AID 1087).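 Also: score merges spot fluorescence at 667nm with spot signal to noise ratio.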 Conditions: higher = more signal.
Assay [11] deals with PRMT1 (protein arginine N-methyltransferase 1). The assay is described as follows: small molecules binding arginine methyltransferase PRMT1 – biochemical, small-molecule microarray, 635 nm fluorescence, primary screen (AID 1088).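 Also: binding of Prmt1 protein to compounds spotted on small-molecule microarray slides.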 Conditions: higher = more signal.
Assay [12] can be described thus: growth effects on S. cerevisiae YJM789 – YJM789 clinical isolate, OD600, 24 h, basal, primary screen (AID 1089).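 Also: growth of clinical yeast isolate S. cerevisiae YJM 789 seeded 1000 cells per well; test concentration not given here.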 Conditions: higher = more signal, called active from +8 up or from −8 down.
The nature of assay [13]: S. pombe growth modifiers, basal conditions – strain 972, OD600, 24 h, no modulator, primary screen (AID 1090).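 Also: basal condition with compound alone and no growth modifier present; test concentration not given here.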 As to conditions: S. pombe 972 growth, higher = more signal, called active from +8 up or from −8 down.
Assay [14] in a line: budding yeast growth modifiers under rapamycin – strain BY4716, OD600, 96 h, primary screen (AID 1091). Also: test concentration not given here. Conditions: S. cerevisiae BY4716 + rapamycin, higher = more signal, called active from +8 up or from −8 down.
Assay [15] deals with Torsin-1A-interacting protein 2 (Homo sapiens) (UniProt Q8NFQ8). The assay is described as follows: small molecules binding lysate-expressed LULL1 – cell lysate, human LULL1 lysate, 635/667 nm fluorescence, primary screen (AID 1092).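 Also: score merges per-feature 667 nm fluorescence with signal-to-noise.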 As to conditions: small-molecule microarray, hLULL1 lysate binding, 635 nm fluorescence; higher = more signal.
Assay [16] is described as follows: optical density change of DRC41 E. coli – strain DRC41, OD650, 24 h, E. coli filamentation project, primary screen (AID 1093).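 Also: MC1000 strain lacking acrAB efflux and sulA so SOS filamentation is blocked; test concentration not given here.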 As to conditions: E. coli DRC41 growth, higher = more signal, called active from +8 up or from −8 down.
A short description of assay [17]: probe aLefty2 binding to arrayed compounds – biochemical, biotinylated probe, 635/667 nm fluorescence, primary screen (AID 1094).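 Also: score merges spot fluorescence near 667 nm with spot signal-to-noise ratio.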 Conditions: small-molecule microarray, higher = more signal.
The subject of assay [18] is Noggin (protein binding on small-molecule microarray). The assay is described as follows: small molecules binding Noggin protein – biochemical, 635/667 nm fluorescence, primary screen (AID 1095).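 Also: score merges 667 nm feature fluorescence with signal to noise over triplicate slides.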 Conditions: 635 nm fluorescence, higher = more signal.
Assay [19] addresses Neurogenic locus notch homolog protein 3 (Homo sapiens) (UniProt Q9UM47). The assay is described as follows: small molecules binding NOTCH3 protein – biochemical, 635/667 nm fluorescence, primary screen (AID 1096). As to conditions: small-molecule microarray, 635 nm fluorescence, higher = more signal.
Assay [20] in a line: probe aEGFR binding to arrayed compounds – biochemical, biotinylated probe, 635/667 nm fluorescence, primary screen (AID 1097).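 Also: probe is a biotinylated anti-EGFR antibody binding compounds printed on slides; score combines fluorescence near 667 nm and signal to noise of each spot.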 As to conditions: small-molecule microarray, higher = more signal.

Sequence of Torsin-1A-interacting protein 2 (Homo sapiens) (Q8NFQ8 whole entry, looked up): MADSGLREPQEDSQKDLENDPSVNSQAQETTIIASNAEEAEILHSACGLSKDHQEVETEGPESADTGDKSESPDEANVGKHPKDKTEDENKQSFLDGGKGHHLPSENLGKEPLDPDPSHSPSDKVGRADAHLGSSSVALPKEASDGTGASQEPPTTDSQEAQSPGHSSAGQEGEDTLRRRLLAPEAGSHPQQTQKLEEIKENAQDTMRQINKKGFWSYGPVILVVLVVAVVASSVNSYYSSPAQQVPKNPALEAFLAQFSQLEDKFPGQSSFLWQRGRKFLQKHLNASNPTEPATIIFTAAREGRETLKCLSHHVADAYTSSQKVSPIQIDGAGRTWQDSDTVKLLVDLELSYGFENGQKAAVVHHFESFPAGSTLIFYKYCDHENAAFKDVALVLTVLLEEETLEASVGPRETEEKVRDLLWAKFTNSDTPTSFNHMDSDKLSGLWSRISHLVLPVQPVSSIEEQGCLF
Sequence of Neurogenic locus notch homolog protein 3 (Homo sapiens) (Q9UM47 whole entry, looked up): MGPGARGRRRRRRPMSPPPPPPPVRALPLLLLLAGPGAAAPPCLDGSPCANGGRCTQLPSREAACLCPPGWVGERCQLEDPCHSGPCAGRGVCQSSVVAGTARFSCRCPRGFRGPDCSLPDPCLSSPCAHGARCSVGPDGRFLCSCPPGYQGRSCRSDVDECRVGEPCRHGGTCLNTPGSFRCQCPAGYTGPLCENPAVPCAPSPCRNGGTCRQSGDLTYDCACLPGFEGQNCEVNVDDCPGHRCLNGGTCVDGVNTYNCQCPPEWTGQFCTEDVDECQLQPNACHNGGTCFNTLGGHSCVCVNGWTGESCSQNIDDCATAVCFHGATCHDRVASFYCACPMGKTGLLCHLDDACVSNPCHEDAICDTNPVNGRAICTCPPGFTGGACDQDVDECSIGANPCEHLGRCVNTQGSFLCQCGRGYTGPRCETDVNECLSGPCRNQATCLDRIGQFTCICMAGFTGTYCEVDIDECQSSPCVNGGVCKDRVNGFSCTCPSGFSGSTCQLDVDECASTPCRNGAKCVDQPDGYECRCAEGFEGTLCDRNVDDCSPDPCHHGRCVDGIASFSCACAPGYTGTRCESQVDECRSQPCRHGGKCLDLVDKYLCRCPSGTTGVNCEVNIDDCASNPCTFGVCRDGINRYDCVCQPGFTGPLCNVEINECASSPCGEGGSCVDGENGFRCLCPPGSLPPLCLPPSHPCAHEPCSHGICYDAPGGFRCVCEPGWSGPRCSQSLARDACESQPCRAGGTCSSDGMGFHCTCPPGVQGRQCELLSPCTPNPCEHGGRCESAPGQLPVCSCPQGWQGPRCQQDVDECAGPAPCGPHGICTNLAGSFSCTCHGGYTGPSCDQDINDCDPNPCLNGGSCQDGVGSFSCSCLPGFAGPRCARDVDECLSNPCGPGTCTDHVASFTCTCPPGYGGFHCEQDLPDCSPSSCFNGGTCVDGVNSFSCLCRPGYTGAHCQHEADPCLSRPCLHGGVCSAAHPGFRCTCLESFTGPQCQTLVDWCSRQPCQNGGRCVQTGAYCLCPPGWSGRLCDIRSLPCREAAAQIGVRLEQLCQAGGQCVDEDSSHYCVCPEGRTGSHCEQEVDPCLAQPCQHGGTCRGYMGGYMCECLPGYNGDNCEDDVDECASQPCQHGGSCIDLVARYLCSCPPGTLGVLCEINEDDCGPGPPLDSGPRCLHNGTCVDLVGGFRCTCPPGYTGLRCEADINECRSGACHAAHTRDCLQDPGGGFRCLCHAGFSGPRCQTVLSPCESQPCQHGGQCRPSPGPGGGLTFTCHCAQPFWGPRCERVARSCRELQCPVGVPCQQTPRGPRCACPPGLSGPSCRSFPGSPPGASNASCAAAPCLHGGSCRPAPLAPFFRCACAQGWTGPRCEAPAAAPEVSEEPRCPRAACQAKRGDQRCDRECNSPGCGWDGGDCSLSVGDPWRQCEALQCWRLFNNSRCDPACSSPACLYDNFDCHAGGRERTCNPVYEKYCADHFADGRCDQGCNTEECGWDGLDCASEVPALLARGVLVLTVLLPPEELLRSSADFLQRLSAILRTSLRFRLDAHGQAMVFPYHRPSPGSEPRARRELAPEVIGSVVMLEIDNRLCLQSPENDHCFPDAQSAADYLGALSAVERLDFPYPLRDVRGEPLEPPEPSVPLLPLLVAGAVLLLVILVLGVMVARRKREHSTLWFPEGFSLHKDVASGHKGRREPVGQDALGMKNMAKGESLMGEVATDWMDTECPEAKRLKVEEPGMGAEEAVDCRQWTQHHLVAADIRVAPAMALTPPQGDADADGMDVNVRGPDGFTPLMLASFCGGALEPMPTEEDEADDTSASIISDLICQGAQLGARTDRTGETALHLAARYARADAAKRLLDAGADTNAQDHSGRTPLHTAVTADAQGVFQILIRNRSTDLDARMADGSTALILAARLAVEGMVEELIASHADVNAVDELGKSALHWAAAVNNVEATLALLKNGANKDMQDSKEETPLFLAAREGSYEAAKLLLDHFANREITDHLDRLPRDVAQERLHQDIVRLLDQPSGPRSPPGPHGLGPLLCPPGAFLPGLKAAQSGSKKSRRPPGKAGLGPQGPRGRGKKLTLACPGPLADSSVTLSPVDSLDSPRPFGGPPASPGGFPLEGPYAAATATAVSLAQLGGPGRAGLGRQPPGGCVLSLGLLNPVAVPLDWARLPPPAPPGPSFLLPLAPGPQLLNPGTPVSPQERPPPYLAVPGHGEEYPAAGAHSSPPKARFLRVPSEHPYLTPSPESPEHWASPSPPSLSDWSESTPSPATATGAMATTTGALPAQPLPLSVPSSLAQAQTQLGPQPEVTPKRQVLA
Sequence of Pro-neuregulin-1, membrane-bound isoform (Homo sapiens) (Q02297 whole entry, looked up, the tested form may be a part, canonical isoform): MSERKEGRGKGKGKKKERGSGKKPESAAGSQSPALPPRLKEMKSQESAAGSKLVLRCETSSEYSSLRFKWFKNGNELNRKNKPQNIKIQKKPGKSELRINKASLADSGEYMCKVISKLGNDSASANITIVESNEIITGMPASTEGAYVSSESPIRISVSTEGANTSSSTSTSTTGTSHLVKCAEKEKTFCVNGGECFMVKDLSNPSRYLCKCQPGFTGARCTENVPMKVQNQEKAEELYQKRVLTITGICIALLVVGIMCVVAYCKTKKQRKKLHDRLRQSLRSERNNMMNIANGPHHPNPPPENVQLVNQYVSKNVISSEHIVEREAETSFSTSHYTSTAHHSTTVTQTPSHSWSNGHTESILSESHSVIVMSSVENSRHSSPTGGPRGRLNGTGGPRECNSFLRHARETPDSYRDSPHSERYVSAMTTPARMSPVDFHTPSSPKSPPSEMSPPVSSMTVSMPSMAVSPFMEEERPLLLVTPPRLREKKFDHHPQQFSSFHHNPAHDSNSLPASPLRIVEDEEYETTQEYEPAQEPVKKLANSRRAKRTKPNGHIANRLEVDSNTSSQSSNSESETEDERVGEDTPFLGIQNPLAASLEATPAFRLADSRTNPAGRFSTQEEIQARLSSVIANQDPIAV

In the case of `CCCNC(=O)OC[C@H]1O[C@H](CCON=C(C)CCN2CCc3nc(-c4ccccc4)c(-c4ccccc4)cc3C2)C=C[C@@H]1Oc1ccc(OC)cc1`, the composite z-score was -0.369 in [1]; 0.0379 in assay [2]; -0.116 in assay [3]; 0.118 in assay [4]; -0.247 in assay [5]; 0.48 in assay [6]. Moreover, the composite z-score in assay [7] is 0.524; in [9], 0.142; in [10], -0.0994; in assay [11] it was 0.497; in assay [15], 1.04; in [17] it was -0.0638. Further, the composite z-score in assay [18] was 0.553; in [19], -0.105; in [20], 0.0321. Moreover, the z-score in [8] was 0.198 (inactive); in assay [12] it was 1.12 (inactive); in assay [13], -0.724 (inactive); in [14] it was -3.57 (inactive); in assay [16], 0.385 (inactive).
Turning to `CO[C@H]1COC(=O)[C@H](C)NC(=O)CC=C[C@@H](C)[C@H](OC)COC(=O)CC=C[C@@H]1C`, the composite z-score is -0.748 in assay [1]; 2.16 in [2]; -0.125 in assay [3]; -0.0919 in assay [4]; -0.362 in [5]; -0.745 in assay [6]. In addition, the composite z-score in assay [7] was 0.0232; in assay [9], -0.0994; in assay [10] it was 0.201; in assay [11], 1.4; in assay [15] it was -0.247; in assay [17], -0.235. The values for the composite z-score in assay [18], in [19] and in [20] were 1.32, 0.164 and 0.0556, respectively. In addition, the z-score in assay [8] is -0.628 (inactive); in assay [12] it was 1.17 (inactive); in assay [13], 0.306 (inactive); in [14] it was 1.13 (inactive); in [16] it was 1.3 (inactive).
Turning to `COC(=O)C1=C(C)N(Cc2ccccc2)C2=C(C(C)=O)[C@H](c3ccccc3)[C@@](O)(C(=O)OC)C(=O)N2[C@@H]1c1ccccc1`, the composite z-score in assay [1] was -0.449 and -0.481; in assay [2], 0.468 and -0.61; in assay [3], -0.129 and -0.139; in assay [4], 0.778 and -0.338; in [5], 0.691 and 0.083; in assay [6] it was 0.595 and -0.445. Moreover, the composite z-score in [7] was 1.18 and -1.44; in assay [9], 0.277 and -0.201; in assay [10], 0.0515 and -0.281; in assay [11], 1.09 and -0.374; in [15], 0.72 and -0.756; in [17] it was -0.0873 and -0.254. Further, the composite z-score in assay [18] is 0.409 and 0.203; in [19] it was 1.13 and -0.352; in [20], 0.0729 and -0.118. In addition, the z-score is -2.61 (inactive) and -1.77 (inactive) in [8]; 0.0482 (inactive) and -3.34 (inactive) in [12]; -4.6 (inactive) and -4.09 (inactive) in [13]; -0.873 (inactive) and -2.14 (inactive) in assay [14]; -0.0134 (inactive) and -0.274 (inactive) in assay [16].
Turning to `C=CCN(CCCCC)C(=O)C(c1cccs1)N(CCOCCO)C(=O)/C=C\C(=O)O` (stereo not given), the composite z-score in [1] was -0.192 and 0.0796; in assay [2], 0.185 and -1.07; in [3] it was -0.157 and -0.113; in [4], -1.26 and -0.317; in assay [5], -1.84 and -1.41; in assay [6] it was -0.661 and -0.969. Moreover, the composite z-score in assay [7] was -0.196 and -0.609; in assay [9], -1.48 and -0.675; in [10], -0.0922 and -0.41; in assay [11], -0.718 and -0.737; in assay [15], -0.93 and -0.573; in assay [17], -0.0977 and -0.0831. Besides, the composite z-score in assay [18] was -1.24 and -1.19; in assay [19] it was -1.09 and -1.06; in [20] it was -0.231 and -0.324. Further, the z-score in assay [8] was 0.874 (inactive) and 1.45 (inactive); in [12], -1.32 (inactive) and -1.53 (inactive); in assay [13], -0.464 (inactive) and -0.606 (inactive); in assay [14], -0.289 (inactive) and -0.433 (inactive); in assay [16], 0.986 (inactive) and 1.18 (inactive).
